Methyltransferases = Primary Screen for Target Class Profiling of Small Molecule Inhibitors of Methyltransferases | purified enzyme, MTase-Glo SAH luminescence; active compounds read low | calls only at 40 µM | hit rate 3.9% among 25,000 | AID 1745853, 2022; call rule not given here
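Each enzyme was reacted with SAM and its substrate, with compounds tested once at 40 uM; SAH formed was read by MTase-Glo luminescence.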
The depositor's hits bear a star; i = inactive; + = active, no number; ! = a repeat was not active. This is one part of a sample in which hits are shown more often than they occur. % is scaled to controls: 0 for no effect and ±100 for the full control effect.

SMILES	Methyltransferases
COc1cccc(CNC(=O)c2cc3n(n2)CC(C)(C(=O)NC2CCCC2)N(C)C3=O)c1 (stereo unspecified)	i
CCn1c(=O)n(CC)c2cc(S(=O)(=O)Nc3ccc(Br)c(C)c3)ccc21	i
COc1ccc(CCN2C(=O)c3cc4ccccc4n3CC2(C)C(=O)NCc2ccccc2)cc1OC (stereo unspecified)	i
CC1=NOC2(CCN(C(=O)c3ccccc3)C2)C1 (stereo unspecified)	i
Cc1ccc(Cn2nc3n(C)c(=O)c4ccc(C(=O)NC5CCCCC5)cc4n3c2=O)cc1	i
CCc1nc2c(=O)n(CC(=O)N3CCN(c4cccc(C)c4C)CC3)nc(C)c2s1	i
Cc1ccccc1CN1C(=O)c2ccc(-c3ccco3)n2CC1(C)C(=O)NC1CCCCCCC1 (stereo unspecified)	i
COc1ccc2c(c1)C[C@H](C(=O)Nc1ccc(-c3cn[nH]c3)cc1OCCN(C)C)CO2	+
CCOc1ccc(N2C(=O)CSc3c(c4ccccc4n3C)C2C(=O)NCCC(C)C)cc1 (stereo unspecified)	i
CCCn1c(=O)c2ccc(C(=O)NC(C)CC)cc2n2c(SCC(=O)Nc3cccc(F)c3)nnc12 (stereo unspecified)	i
CC(C)C(=O)O[C@@H]1[C@@H](O)[C@@H](O[C@H]2O[C@H](CO)[C@@H](O)[C@H](O)[C@H]2O)O[C@H](CO)[C@H]1O	i
CC1(C(=O)NC2CCCCCCC2)Cn2c(ccc2-c2ccccc2)C(=O)N1Cc1ccc(F)cc1 (stereo unspecified)	i
Cn1cc(CN2CCOc3cc([S+](=O)([O-])Nc4ccccc4)ccc3C2)cn1	i
C[C@H](Oc1ccc(S(C)(=O)=O)cc1C(=O)N1CCN(c2ncc(C(F)(F)F)cc2F)CC1)C(F)(F)F	i
COc1ccc(OC)c(CN2CCC3(CC2)Nc2ccccc2NC3=O)c1	i
COCCCNC(=O)C1(C)Cn2nc(-c3ccccc3)cc2C(=O)N1Cc1ccc(Cl)cc1 (stereo unspecified)	i
Nc1ncnc2c1nc(N)n2[C@@H]1O[C@H](CO)[C@@H](O)[C@H]1O	i
Cc1ccc(NC(=O)Cn2c(=O)oc3cc(S(=O)(=O)N4CC(C)CC(C)C4)ccc32)cc1C (stereo unspecified)	i
COc1c(Nc2ncc(Cl)c(N[C@H]3[C@@H](C(N)=O)[C@@H]4C=C[C@H]3C4)n2)ccc2c1CC[C@@H](N1CCOCC1)CC2	i
CC1CCN(C(=O)CCc2nnc3n(Cc4ccc(Cl)cc4)c(=O)c4ccccc4n23)CC1	i
COCCCN1C(=O)c2cc3c(OC)ccc(OC)c3n2CC1(C)C(=O)NC1CCCCC1 (stereo unspecified)	+
O=C(O)CCc1ccc(NCc2cccc3c2CCCN3CCOc2ccccc2)cc1F	+
O=C(c1ccco1)N1CCCCC1c1nc(C2CC2)n[nH]1 (stereo unspecified)	i
COc1c(CCC(=O)O)cccc1O[C@@H]1O[C@H](CO)[C@@H](O)[C@H](O)[C@H]1O	+
O=C1OCCC1CCC(=O)N1CCc2c(nc(-c3ccccc3)[nH]c2=O)C1 (stereo unspecified)	i
SMILES	Methyltransferases
O=C(Cn1ccc2cc(S(=O)(=O)N3CCCCC3)ccc21)NC1CCCCC1	i
c1ccc(Cn2c(-c3ccc(OCC(C4CCNCC4)n4c(-c5ccccc5)nc5ccccc54)cc3)nc3ccccc32)cc1 (stereo unspecified)	+
CC(C)CCNC(=O)C1(C)Cn2c(cc3ccccc32)C(=O)N1CCc1ccccc1Cl (stereo unspecified)	i
COc1ccc(C2(O)CCC(N3CC[C@@H](NC(=O)CNC(=O)c4cccc(C(F)(F)F)c4)C3)CC2)cn1 (stereo partly specified)	+
O=C(COC(=O)C(Cc1c[nH]c2ccccc12)NC(=O)c1ccc(Br)cc1)c1ccccc1 (stereo unspecified)	i
CCC(C)NC(=O)c1ccc2c(=O)n(CCC(C)C)c3nn(Cc4cccc(C)c4)c(=O)n3c2c1 (stereo unspecified)	i
C=C(C)C(=O)O[C@H]1/C(C=O)=C\CC/C(CO)=C/[C@H]2OC(=O)C(=C)[C@@H]2[C@@H]1OC	i
CCC(C)NC(=O)CSc1nnc2n(CCc3ccccc3)c(=O)c3ccccc3n12 (stereo unspecified)	i
CCCn1c(=O)c2ccc(C(=O)NCC(C)C)cc2n2c(=O)n(Cc3cccc(Cl)c3)nc12	i
CC1(C(=O)NCc2ccccc2)Cc2ccccc2C(=O)N1Cc1ccccc1 (stereo unspecified)	i
CCCn1c(=O)c2ccc(C(=O)NC(C)CC)cc2n2c(=O)n(Cc3c(F)cccc3Cl)nc12 (stereo unspecified)	i
COc1ccc(CCN2CCN(CCCc3ccccc3)CC2)cc1OC	i
COc1ccc(-c2nnc(-c3ccc(Cl)c(S(=O)(=O)N4CCCCC4)c3)o2)cc1	i
COc1cccc(CN2C(=O)c3ccc(-c4ccco4)n3CC2(C)C(=O)NCc2ccc(Cl)cc2)c1OC (stereo unspecified)	i
COc1ccc2c(c1)N1C(=O)C[C@@]34C=CC[N@+]5([O-])CC[C@H]2[C@H](CC3)[C@@]145	i
CNC(=O)c1cc(-c2cnc(OC)nc2)cc2c1OCCN2Cc1cccnc1	i
Cn1cncc1C(N)(c1ccc(Cl)cc1)c1ccc2c(c1)c(-c1cccc(Cl)c1)cc(=O)n2C (stereo unspecified)	+
CC1(C)CCC(c2ccc(Cl)cc2)=C(CN2CCN(c3ccc(C(=O)NS(=O)(=O)c4ccc(N[C@H](CCN5CCOCC5)CSc5ccccc5)c(S(=O)(=O)C(F)(F)F)c4)cc3)CC2)C1	+
Oc1ccc2ccccc2c1SSc1c(O)ccc2ccccc12	+
Cc1cccc(NC(=O)c2cc3n(n2)CC(C)(C(=O)NC2CCCCC2)N(C)C3=O)c1C (stereo unspecified)	i
COc1ccc(-c2n[nH]n3c2nc(=O)c2ccc(C(=O)NCc4ccccc4OC)cc23)cc1	i
Cc1cnc(-c2cccnc2)n1C1CCCN(CC2CCCCC2)C1 (stereo unspecified)	i
CN1CCC[C@@H]1Cc1c[nH]c2ccc(CCS(=O)(=O)c3ccccc3)cc12	+!
COc1ccc(NC(=O)Cn2nc3n(CCc4ccccc4)c(=O)c4ccccc4n3c2=O)cc1OC	i
CC(C)c1cc2c(c(O)c1O)[C@@]13CCCC(C)(C)C1[C@@H](O)[C@@H]2OC3=O (stereo partly specified)	+
SMILES	Methyltransferases
Cc1ccc(CNC(=O)Cn2ccc3cc(S(=O)(=O)N4CCCCC4)ccc32)o1	i
CC(C)CCNC(=O)C1(C)Cn2c(nc3ccccc32)C(=O)N1CCc1ccc(Cl)cc1 (stereo unspecified)	i
COc1ccc(N2CCN(S(=O)(=O)c3ccc4c(c3)n(C)c(=O)n4C)CC2)cc1	i
CC1c2cccn2CCN1C(=O)Nc1ccc(Br)cc1F (stereo unspecified)	i
Cc1cc(Nc2nc(-c3ccccc3)nc3ccccc23)n[nH]1	i
COc1cc2c(cc1OC)N1C(=O)C[C@]34C=CCN5CC[C@@H]2[C@@H](CC3)[C@]514	+
CC1(C(=O)NC2CCCCCC2)Cn2c(cc3occc32)C(=O)N1C1CCCC1 (stereo unspecified)	i
CC1(C(=O)NC2CCCC2)Cn2c(ccc2-c2ccco2)C(=O)N1Cc1ccccc1Cl (stereo unspecified)	i
Cc1cc2[nH]c(=O)[nH]c2cc1S(=O)(=O)NCCc1ccc(Cl)cc1	i

Screens deposited in PubChem by National Center for Advancing Translational Sciences (NCATS).
